For orientation: inhibition means the change of the read-out against control, counted positive when it falls.

A short description of experiment [1]: disruption of biotin probe capture by avidin, counter-screen for RGS protein interaction modulators, biochemical, flow cytometry, bead-based (AID 1783).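 Further: median green fluorescence of gated singlet beads compared with DMSO control wells; 0% = DMSO wells and 100% = complete loss of bead fluorescence.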 Conditions: streptavidin beads, fluorescein-biotin binding; at 10 µM, stronger effect = higher value. In general terms: Counterscreens check selectivity or assay interference.
Experiment [2] has as its target Guanine nucleotide-binding protein G(o) subunit alpha (Homo sapiens) (UniProt P09471). Kind of experiment: RGS8-Galphao binding modulators, confirmation, biochemical, multiplexed bead flow cytometry, single concentration (AID 1836; in the data active means binding response below about 72% or above about 130%; inactive means in between;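 further: Galphao activated as GDP AlF4 complex before binding bead RGS8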). Conditions: bead-based flow cytometry RGS8-Galphao binding, fluorescence; at 10 µM; actives lie on both sides. In general terms: Flow cytometry measures light scatter and fluorescence of single cells or particles in a stream.

Experiment [3] shares this target. Kind of experiment: RGS7-Galphao binding modulators, confirmation, biochemical, multiplexed bead flow cytometry, single concentration (AID 1837; in the data active means response below about 75% or above about 130%; inactive means in between;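 further: fluorescent Galphao activated with GDP and aluminum fluoride binding bead-coupled RGS7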). Conditions: bead-based flow cytometry RGS7-Galphao binding; at 10 µM; actives lie on both sides.
Experiment [4] deals with Regulator of G-protein signaling 16 (Homo sapiens) + Guanine nucleotide-binding protein G(o) subunit alpha (Homo sapiens) (UniProt O15492+P09471). Kind of experiment: modulators of RGS16-Galphao protein binding, confirmation, biochemical, single concentration, multiplexed bead flow cytometry (AID 1838; in the data active means response below about 74% or above about 130%; inactive means in between;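 further: Galphao activated as the GDP aluminium fluoride complex binding bead-coupled RGS16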). Conditions: bead-based flow cytometry, at 10 µM, actives lie on both sides.
Regulator of G-protein signaling 16 (Homo sapiens) + Guanine nucleotide-binding protein G(o) subunit alpha (Homo sapiens), sequence (O15492 whole entry, looked up): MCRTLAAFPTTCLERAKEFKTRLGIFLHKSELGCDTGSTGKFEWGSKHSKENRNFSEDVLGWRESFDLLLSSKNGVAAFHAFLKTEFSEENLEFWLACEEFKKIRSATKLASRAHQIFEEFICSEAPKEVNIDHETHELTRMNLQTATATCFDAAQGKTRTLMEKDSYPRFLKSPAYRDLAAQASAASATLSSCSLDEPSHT
Regulator of G-protein signaling 16 (Homo sapiens) + Guanine nucleotide-binding protein G(o) subunit alpha (Homo sapiens), sequence (P09471 whole entry, looked up): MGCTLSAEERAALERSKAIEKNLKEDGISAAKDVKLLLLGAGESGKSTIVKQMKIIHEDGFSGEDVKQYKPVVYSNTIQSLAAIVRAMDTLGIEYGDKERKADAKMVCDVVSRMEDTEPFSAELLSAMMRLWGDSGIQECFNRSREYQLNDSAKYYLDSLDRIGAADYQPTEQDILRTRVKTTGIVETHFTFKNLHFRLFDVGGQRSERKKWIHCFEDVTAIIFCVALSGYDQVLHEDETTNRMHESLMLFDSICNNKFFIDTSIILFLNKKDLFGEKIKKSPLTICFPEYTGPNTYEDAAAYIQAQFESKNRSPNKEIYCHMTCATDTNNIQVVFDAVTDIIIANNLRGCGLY

Experiment [5] addresses Guanine nucleotide-binding protein G(o) subunit alpha (Homo sapiens) (UniProt P09471). Description: modulators of RGS4-Galphao protein binding, confirmation, biochemical, single concentration, multiplexed bead flow cytometry (AID 1840; in the data active means binding response below about 74% or above about 130%; inactive means in between). Conditions: at 10 µM, actives lie on both sides.
Experiment [6] has as its target Guanine nucleotide-binding protein G(o) subunit alpha (Homo sapiens) + Regulator of G-protein signaling 19 (Homo sapiens) (UniProt P09471+P49795). Description: regulators of RGS19-Galphao binding, confirmation, biochemical, single point, multiplexed bead flow cytometry (AID 1841; in the data active means response below about 50% or above about 160%; inactive means in between;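 further: 100% = no compound control and 0% = blank background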). Conditions: bead-based flow cytometry RGS19-Galphao binding; at 10 µM; actives lie on both sides.

A short description of experiment [7]: yeast TOR pathway RPL19A-GFP modulators, primary screen, cell-based, S. cerevisiae, multiplex flow cytometry (AID 1862; in the data active means percent of DMSO control GFP below about 86%;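 further: lower values mimic rapamycin by blocking the RPL19A rise seen in DMSO cells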). Conditions: S. cerevisiae RPL19A-GFP strain, flow cytometry fluorescence, 3 h; at 10 µM; stronger effect = lower value.
The nature of experiment [8]: modulators of MEP2-GFP levels in yeast, primary screen, S. cerevisiae, multiplex flow cytometry (AID 1867;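 active means GFP response, as percent of the DMSO control, above the screen-wide mean plus 3 SD, about 139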;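 further: median GFP channel fluorescence of barcode-gated MEP2-GFP cells measured by flow cytometry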). Conditions: S. cerevisiae MEP2-GFP strain, 3 h, at 10 µM, stronger effect = higher value, 100% means same as DMSO wells.
Experiment [9] is described as follows: modulators of CIT2-GFP expression in yeast, primary screen, S. cerevisiae, GFP fusion, multiplex flow cytometry (AID 1870;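 active means percent response above a set limit, the screen-wide mean plus 3 SD, cut at about 130% in these data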;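 further: barcoded CIT2-GFP strain pooled with four other GFP strains with rapamycin as positive control; median GFP fluorescence per well over plate mean of DMSO wells so 100% = DMSO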). Conditions: 3 h, at 10 µM, stronger effect = higher value.
Experiment [10] in a line: modulators of LAP4-GFP expression in yeast, primary screen, S. cerevisiae, multiplex flow cytometry (AID 1873;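 active means GFP signal, as percent of the solvent control, above the screen mean plus 3 SD, about 149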). Conditions: 3 h, at 10 µM, stronger effect = higher value.
Experiment [11] can be described thus: modulators of AGP1-GFP expression in yeast TOR pathway, primary screen, cell-based, multiplex flow cytometry, S. cerevisiae (AID 1887;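 active means GFP signal above the screen-wide mean plus 3 SD, that is over about 124.5% of the solvent control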;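 further: AGP1-GFP fusion strain of S. cerevisiae within a five-strain barcoded multiplex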). Conditions: 3 h, at 10 µM, stronger effect = higher value.
Experiment [12] can be described thus: RPL19A-GFP modulators, yeast TOR pathway, confirmation, cell-based, S. cerevisiae, flow cytometry, cherry picks, mother/daughter gates (AID 2270;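 active means GFP response below 50% of the DMSO control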). Conditions: S. cerevisiae RPL19A-GFP strain, 3 h, at 10 µM, stronger effect = lower value, 100 = same GFP as DMSO wells.
Experiment [13] is described as follows: LAP4-GFP expression modulators in yeast, confirmation, cell-based, cherry picks, flow cytometry, mother/daughter gates (AID 2271;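 active means GFP response above 150% of the DMSO control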;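 further: ratio of sample to DMSO plate mean so 100% equals DMSO level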). Conditions: S. cerevisiae LAP4-GFP strain, 3 h, at 10 µM, stronger effect = higher value, 100 means same as DMSO control.
Experiment [14] is described as follows: modulators of MEP2-GFP levels in yeast, confirmation, S. cerevisiae, flow cytometry GFP, cherry picks (AID 2272;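 active means GFP response above 150% of the DMSO control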;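 further: ratio of well signal to plate DMSO mean so 100% equals DMSO level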). Conditions: S. cerevisiae MEP2-GFP strain, 3 h, at 10 µM, stronger effect = higher value.
A short description of experiment [15]: modulators of CIT2-GFP expression in yeast, confirmation, S. cerevisiae, GFP fusion, cherry picks, mother/daughter gates (AID 2274;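 active means GFP response above 150% of the DMSO level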). Conditions: S. cerevisiae CIT2-GFP strain, flow cytometry, 3 h, at 10 µM, stronger effect = higher value.
Experiment [16] can be described thus: inhibitors of CD8+ T cell-vesicle binding, pilot screen, LFA-1/ICAM-1 modulator project, MLPCN validation set, flow cytometry (AID 2523;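 active means response below a set limit, under 55% cells CD8-positive and vesicle-bound, and CD8 cells' 90th-percentile brightness under 279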;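 on vesicle binding response: mean PE anti-B7-1 fluorescence of CD8+ cells relative to row control; 100% = QL9-loaded vesicles with DMSO vehicle in the same plate row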). Conditions: 2C mouse CD8+ T cells, at 7 µM, stronger effect = lower value; double positive events: measured here: CD8+/vesicle+ event percentage.
The target of experiment [17] is Regulator of G-protein signaling 16 (Homo sapiens) (UniProt O15492). Kind of experiment: modulators of RGS–Galpha-o binding, primary screen, biochemical, multiplexed beads, flow cytometry, RGS4/7/8/16/19 (AID 1504).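 Further: fluorescently labeled Galpha-o bound to GDP with aluminium fluoride binding biotinylated RGS beads.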 Conditions: multiplexed bead flow cytometry, measured here: RGS16 interaction, at 10 µM.
Experiment [18] concerns the target Regulator of G-protein signaling 19 (Homo sapiens) (UniProt P49795). The description is as above. Conditions: multiplexed bead flow cytometry, measured here: RGS19 interaction, at 10 µM.
Experiment [19] addresses Regulator of G-protein signaling 7 (Homo sapiens) (UniProt P49802). The description is as above. Conditions: multiplexed bead flow cytometry, measured here: RGS7 interaction, at 10 µM.
The target in experiment [20] is Regulator of G-protein signaling 8 (Homo sapiens) (UniProt P57771). Described as above. Conditions: multiplexed bead flow cytometry, measured here: RGS8 interaction, at 10 µM.
The mark [21] stands for this setting: measured here: daughter cell gate.
The mark [22] stands for this setting: measured here: mother cell gate.
Where [23] appears, read: measured here: daughter cell gate response.
Setting [24] is: measured here: mother cell gate response.

Structures are written as SMILES. Records with an inconclusive call do not appear. The list shows a part of the results. The source made the active and inactive calls.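 How the source made its calls, unless noted: active means inhibition above 50%; inactive means the rest.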

Guanine nucleotide-binding protein G(o) subunit alpha (Homo sapiens), sequence (P09471 whole entry, looked up): as above
Guanine nucleotide-binding protein G(o) subunit alpha (Homo sapiens) + Regulator of G-protein signaling 19 (Homo sapiens), sequence (P09471 whole entry, looked up): as above
Guanine nucleotide-binding protein G(o) subunit alpha (Homo sapiens) + Regulator of G-protein signaling 19 (Homo sapiens), sequence (P49795 whole entry, looked up): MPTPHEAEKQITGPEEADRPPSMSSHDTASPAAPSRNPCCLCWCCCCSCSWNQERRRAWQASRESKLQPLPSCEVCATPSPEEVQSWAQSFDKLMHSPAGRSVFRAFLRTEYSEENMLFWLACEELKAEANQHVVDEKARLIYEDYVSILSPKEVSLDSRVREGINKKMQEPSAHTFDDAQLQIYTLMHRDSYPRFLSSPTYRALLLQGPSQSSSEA

As for `Cc1c(Br)cc(C(=O)N2CCCCCC2)c(C)c1C`, the inhibition in experiment [1] is -0.3% (inactive). Besides, the binding response (% of control) in experiment [2] and in experiment [5] was 102% (inactive) in each case. Besides, the results for the response (percent of control binding) in experiment [3] and in experiment [6] were 102% (inactive) and 104% (inactive), respectively. Also, in [4], the response (% of control binding) was 102% (inactive).
`CC(=O)Nc1ccccc1O`: the percent of DMSO control GFP in experiment [7] is 87.8% (inactive). The GFP response vs DMSO was 152% (active) in experiment [8]; 85.3% (inactive) in experiment [10]; 99% (inactive) in [12]; 101% in experiment [12] (setting [21]); 99.8% in [12] (setting [22]); 100% (inactive) in [14]. In addition, in [9], the percent response of DMSO control was 102% (inactive). The GFP response, % of DMSO in experiment [11] is 86.6% (inactive); in experiment [15], 110% (inactive); in experiment [15] (setting [21]), 105%; in experiment [15] (setting [22]), 113%. Also, the GFP response relative to DMSO is 93.8% (inactive) in [13], 98.7% in experiment [13] (setting [23]) and 93.1% in experiment [13] (setting [24]). In experiment [16], this molecule yielded a double positive events of 61.6%. Further, the vesicle binding response in experiment [16] is 142% (inactive).
As to `NC(=O)CSc1c[nH]c2ccccc12`, the RGS16–Galpha-o binding response in experiment [17] stood at 19.6%. Also, in [18], the RGS19–Galpha-o binding response is -48.5%. The molecule also returned an RGS7–Galpha-o binding response in experiment [19] of 25.2%. The RGS8–Galpha-o binding response in experiment [20] came to 27.5%. Moreover, the inhibition in experiment [1] is -1.7% (inactive). Moreover, the binding response (% of control) in experiment [2] is 104% (inactive); in experiment [5], 106% (inactive). The values for the response (percent of control binding) in experiment [3] and in experiment [6] were 102% (inactive) and 103% (inactive), respectively. Moreover, the response (% of control binding) in [4] was 110% (inactive).
In the case of `CC(=O)CSc1ncnc2c1cnn2-c1ccccc1`, the percent of DMSO control GFP in experiment [7] is 90.6% (inactive). In addition, the GFP response vs DMSO in experiment [8] is 116% (inactive); in experiment [10], 77.6% (inactive); in experiment [12] it was 100% (inactive); in [12] (setting [21]) it was 97.6%; in experiment [12] (setting [22]), 100%; in experiment [14], 99% (inactive). Further, the percent response of DMSO control in [9] was 92.6% (inactive). Also, the GFP response, % of DMSO is 87.3% (inactive) in experiment [11], 93% (inactive) in experiment [15], 92% in experiment [15] (setting [21]) and 91.9% in [15] (setting [22]). The GFP response relative to DMSO in experiment [13] is 106% (inactive); in experiment [13] (setting [23]), 101%; in [13] (setting [24]), 106%. The same molecule gave a double positive events in experiment [16] of 57.9%. Besides, the vesicle binding response in [16] was 221% (inactive).
For `COc1ccccc1CCNC(=O)CSc1nnc2ccc(-c3cccnc3)nn12`, the inhibition in [1] was -0.7% (inactive). The results for the binding response (% of control) in [2] and in experiment [5] were 100% (inactive) and 101% (inactive), respectively. Moreover, the response (percent of control binding) in experiment [3] was 103% (inactive); in [6], 107% (inactive). The response (% of control binding) in experiment [4] is 101% (inactive).
For `Cc1ccc(OCCCCn2ccnc2C)c(C)c1`, in [7], the percent of DMSO control GFP was 97.3% (inactive). Moreover, the GFP response vs DMSO was 99.6% (inactive) in [8]; 103% (inactive) in experiment [10]; 99.6% (inactive) in experiment [12]; 99.4% in experiment [12] (setting [21]); 101% in experiment [12] (setting [22]); 112% (inactive) in [14]. The percent response of DMSO control in experiment [9] was 95.7% (inactive). The GFP response, % of DMSO in experiment [11] is 110% (inactive); in experiment [15], 98.4% (inactive); in [15] (setting [21]), 100%; in experiment [15] (setting [22]), 97.7%. For the same molecule, the GFP response relative to DMSO in [13] is 99.8% (inactive); in [13] (setting [23]) it was 99.7%; in experiment [13] (setting [24]), 100%. Also, the double positive events in [16] was determined as 59.6%. Also, the vesicle binding response in experiment [16] was 179% (inactive).
For `C=CCNc1nc(N)c(C(=C(C#N)C#N)c2ccccc2)s1`, in experiment [1], the inhibition is 0.8% (inactive). Besides, the values for the binding response (% of control) in [2] and in [5] were 98.2% (inactive) and 95.9% (inactive), respectively. Moreover, the response (percent of control binding) was 87.1% (inactive) in [3] and 113% (inactive) in experiment [6]. In experiment [4], the response (% of control binding) was 99% (inactive).

(Values after PubChem BioAssay.)
